# Results taken from PubChem BioAssay (NCATS).
# Records with an inconclusive call do not appear. Active and inactive are the calls of the source. Unless noted, the call rests on the fitted dose curve; in most records, active means well fitted curve in the direction sought with a large enough effect; inconclusive means small, poorly fitted or top-dose-only effect, or another doubt; inactive means no such curve, though single readings can be large; an effect the other way counts as inactive or inconclusive.
# Experiments:
# [1] = test system: Zika virus NS2B-NS3 protease (linked construct); test: Primary screen NINDS Rhodamine qHTS for Zika virus inhibitors (AID 1347160)
# In short: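 Percent inhibition, normalized to uninhibited and enzyme-free controls, is fitted to a 4-parameter Hill equation. Fluorescence change comes from a 15-min cleavage of 1.5 microM bis-peptide Rhodamine110 substrate by 25 nM linked NS2B-NS3 at room temperature.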
# [2] = OV-KATE Cancer Cell Toxicity qHTS against the NCATS CANVASS Library (AID 1347345)
# In short: (§1)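 Step one: seed 1000 cells per well. Step two: incubate 4 h. Step three: add test compounds in 11 concentrations. Step four: culture 72 h, then add CellTiter-Glo and record luminescence after 15min.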
# [3] = HPAF-II Cancer Cell Toxicity qHTS against the NCATS CANVASS Library (AID 1347346)
# In short: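 Luminescence from CellTiter-Glo, added after 72 h compound exposure and a 15 min room-temperature incubation, served as the viability readout. HPAF-II cells (1000/well) received an 11-point concentration series.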
# [4] = UWB1.289 Cancer Cell Toxicity qHTS against the NCATS CANVASS Library (AID 1347347)
# In short: as §1
# [5] = OV-SAHO Cancer Cell Toxicity qHTS against the NCATS CANVASS Library (AID 1347348)
# In short: as §1
# [6] = Panc-1005 Cancer Cell Toxicity qHTS against the NCATS CANVASS Library (AID 1347349)
# In short: as §1
# [7] = SW1088 Cancer Cell Toxicity qHTS against the NCATS CANVASS Library (AID 1347350)
# In short: as §1
# [8] = COV-362 Cancer Cell Toxicity qHTS against the NCATS CANVASS Library (AID 1347352)
# In short: (§2)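 Luminescent ATP read-out (CellTiter-Glo, 15min at room temperature) measures survival after cells face an 11-point compound series for 72 hours at 37 degrees C/5% CO2.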
# [9] = UWB1.289-WTBRCA1 Cancer Cell Toxicity qHTS against the NCATS CANVASS Library (AID 1347354)
# In short: as §2
# [10] = HPAF-II 24hr Apoptosis Induction qHTS against the NCATS CANVASS Library (AID 1347356)
# In short: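 Luminescent caspase-3/7 signal (DEVD substrate, Caspase-Glo) served as read-out, taken 15 min after reagent addition to HPAF-II cells exposed 24 h to compounds.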
# [11] = HEK293 18hr Apoptosis Induction qHTS against the NCATS CANVASS Library (AID 1347357)
# In short: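 Natural products applied to HEK293 for 18 hr; Caspase-Glo 3/7 readout.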
# [12] = HEK293 24hr Apoptosis Induction qHTS against the NCATS CANVASS Library (AID 1347359)
# In short: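 HEK293 cells, 500 per well, exposed to an 11-point compound series for 24 hours at 37 degrees C. Caspase 3/7 activity read by Caspase-Glo luminescence (DEVD substrate) after 15 min at room temperature.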
# [13] = test system: NAD(P)H diaphorase (Clostridium kluyveri); test: Diaphorse counterscreen qHTS: Assay Interference Panel against the NCATS CANVASS Library (AID 1347362)
# In short: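 Clostridium kluyveri diaphorase in PBS + 0.01% Tween-20 preincubated 15 min with compounds. Resazurin and NADH then added for 5 min at room temperature in the dark; resorufin fluorescence read (ex 525, em 598).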
# [14] = biological target: Luciferin 4-monooxygenase (Photinus pyralis) (UniProt P08659); test: Firefly luciferase counterscreen qHTS: Assay Interference Panel against the NCATS CANVASS Library (AID 1347363)
# In short: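 Purified P. pyralis luciferase (0.04 ug/mL, 4x reagent) added to Tris-acetate buffer with 0.013 mM D-luciferin, 0.013 mM ATP and 13.3 mM Mg-acetate; compounds preincubated 15 min, then luminescence read after 5 min, RT.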
# [15] = KB-3-1 Cancer Cell Toxicity qHTS against the NCATS CANVASS Library (AID 1347366)
# In short: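 Cytotoxicity toward KB-3-1 cells (500/well, DMEM + 10% FBS) was scored by CellTiter-Glo luminescence following 72 hr exposure at 37C, with bortezomib titrated as control.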
# [16] = MCF7 Cancer Cell Toxicity qHTS against the NCATS CANVASS Library (AID 1347369)
# In short: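 This 72 hr qHTS scored MCF7 viability by CellTiterGlo luminescence, with 500 cells/well; bortezomib titration ran as control.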
# [17] = qHTS for ATAD5 Antagonist screened against the NCATS CANVASS Library (AID 1347370)
# In short: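 HEK293T cells with stably integrated ATAD5-luciferase reporter, 2000/well, 5 h attachment; compounds plus 10 µM 5-fluorouridine, 16 h at 37 °C. Luciferase luminescence read, with CellTiter-Fluor viability read first.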
# [18] = J3T Cancer Cell Toxicity qHTS against the NCATS CANVASS Library (AID 1347371)
# In short: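 Cells plated at 500 per well, compounds pin-transferred, plates incubated 72 hr at 37C, then CellTiterGlo added and luminescence read to measure ATP content.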
# [19] = biological target: Nuclear receptor subfamily 1 group I member 3 (Homo sapiens) (UniProt Q14994); test: qHTS for Constitutive Androstane Receptor (CAR) Antagonist screened against the NCATS CANVASS Library (AID 1347372)
# In short: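 HepG2 cells stably carrying hCAR and CYP2B6-2.2kb luciferase reporter, 2500 cells/well, compound with 50 nM CITCO agonist for 24hr at 37C. ONE-Glo luminescence measured CAR activity; CellTiter-Fluor read viability.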
# [20] = biological target: Nuclear receptor subfamily 1 group I member 3 (Homo sapiens) (UniProt Q14994); test: qHTS for Constitutive Androstane Receptor (CAR) Agonist screened against the NCATS CANVASS Library (AID 1347373)
# In short: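 HepG2-hCAR-CYP2B6 cells, 2500/well, attached 4hr; cpd + PK11195 1.5uM final; 24hr 37C 5% CO2. CellTiter-Fluor viability read, then ONE-Glo luminescence for CAR activation.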
# [21] = qHTS for Hypoxia signaling pathway (HIF-1) antagonists against the NCATS CANVASS Library (AID 1347374)
# In short: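 HRE-bla ME-180 cells in medium with 0.5% dialyzed FBS received compounds (11-point series) plus CoCl2 (60 uM addition stock) for 17 hrs at 37C. Beta-lactamase activity read with CCF4 (405 nm ex, 460/530 nm em); CellTiter-Glo viability measured in same wells.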
# [22] = qHTS for Inflammasome Signaling Inhibitors: IL-1-beta AlphaLISA screen against the NCATS CANVASS Library (AID 1347379)
# In short: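 THP-1 cells pretreated 1 hr with compound (up to 57.5 uM final), then stimulated with LPS (250 ng/mL final) and ATP (1.25 mM final). Secreted IL-1B measured by AlphaLISA after 16 hr; glyburide as positive control.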
# [23] = qHTS for Antimalaria activity screened against the NCATS CANVASS Library (AID 1347380)
# In short: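 Dd2 strain, infected erythrocytes 2.5% Hct final / 0.3% parasitemia. 11-pt qHTS titration, 72 h, 37C, 5% O2, 5% CO2. Lysis buffer + SYBR Green, 18 h, fluorescence 485/535 nm.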
# [24] = Inflammasome Signaling qHTS Counterscreen: IL-1-beta AlphaLISA counterscreen against the NCATS CANVASS Library (AID 1347381)
# In short: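 Cell-free interference check: compounds added to medium spiked with 4 pg purified IL-1β. Anti-IL-1β acceptor beads (6 ug/mL) with 0.6 nM biotinylated antibody added for 1 h at RT, then streptavidin donor beads (24 ug/mL) for 30 min in the dark. AlphaLISA read at 680/615 nm.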
# [25] = Cytotoxicity qHTS for assessment of Hepg2 cells membrane integrity screened against the NCATS CANVASS Library (AID 1347387)
# In short: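 qHTS, 11-pt conc. series, 0.59 nM - 46 uM final; HepG2 2000 cells/well, overnight attachment; 5 hr compound exposure 37C/5% CO2; CytoTox-ONE, 10 min RT; fluorescence ex560/em590 = LDH from damaged membranes.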
# [26] = qHTS for Activators of p53 Stress Response Pathway screened against the NCATS CANVASS Library (AID 1347388)
# In short: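 p53RE-bla HCT-116 cells (4000/well) were pre-incubated for 5 h, then treated with compound (11 points) for 16 h at 37C. After 2 h with CCF4, the 460/530 nm ratio gave reporter activation; CellTiter-Glo measured viability.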
# [27] = qHTS assay for small molecule disruptors of mitochondrial membrane potential screened against the NCATS CANVASS Library (AID 1347389)
# In short: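 HepG2, 2,000 cells/well, attached overnight; compound 1 hr, 37C, 5% CO2; Mito-MPS dye 30 min, 37C; fluorescence 535 nm (monomer) and 590 nm (aggregate); decreased 590/535 ratio = depolarization.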
# [28] = Secretion counterscreen for inhibitors of the SERCaMP assay screened against the NCATS CANVASS Library (AID 1347390)
# In short: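 Natural products are titrated in an 11-point series up to 77 uM onto SH-SY5Y-GLuc STOP cells for 20 h. Secreted reporter activity is measured as coelenterazine-driven luminescence, with Brefeldin A on each plate.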
# [29] = qHTS for activators of Nrf2/ARE signaling pathway screened against the NCATS CANVASS Library (AID 1347391)
# In short: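 Plate ARE-bla HepG2 cells at 2000/well and let them settle 5 h. Pin-transfer compounds in DMSO, incubate 16 h at 37C. Load CCF4 for 2 h at room temperature and read blue/green fluorescence.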
# [30] = qHTS for activators of dead-cell proteases activity screened against the NCATS CANVASS Library (AID 1347392)
# In short: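 HepG2 cells, 2000/well, attached 18 h at 37C, then exposed to compounds (11-point qHTS) for 5 h. Dead-cell protease release read as luminescence from cell-impermeant AAF-aminoluciferin substrate after 15 min at room temperature.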
# [31] = qHTS for inhibitors of ER calcium dysfunction: SERCaMP assay screened against the NCATS CANVASS Library (AID 1347393)
# In short: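 SH-SY5Y GLuc-SERCaMP, 1000 cells/well, 4 h attach; cpd 16 h, 37C/5% CO2; thapsigargin (added as 6x 600 nM) 4 h; coelenterazine; luminescence. Reduced reporter release = ER Ca stabilization.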
# [32] = Vero-766 cells viability qHTS against the NCATS CANVASS Library: Counterscreen for Zika virus inhibition assay (AID 1347394)
# In short: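 Counterscreen for toxicity: Vero 766 cells exposed 72 h to an 11-point compound series, viability by CellTiter-Glo.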
# [33] = qHTS for inhibitors of Wild type Zika virus screened against the NCATS CANVASS Library (AID 1347396)
# In short: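 Using ATP-based luminescence (CellTiter Glo), this screen scores rescue of Vero 766 cells from wild-type Zika killing at 72 h post-infection. Compounds are tested in a concentration series.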
# [34] = qHTS for inhibitors of Rabies Virus screened against the NCATS CANVASS Library (AID 1347402; calls by dose curve)
# Chain of Nuclear receptor subfamily 1 group I member 3 (Homo sapiens) (Q14994 whole entry, looked up): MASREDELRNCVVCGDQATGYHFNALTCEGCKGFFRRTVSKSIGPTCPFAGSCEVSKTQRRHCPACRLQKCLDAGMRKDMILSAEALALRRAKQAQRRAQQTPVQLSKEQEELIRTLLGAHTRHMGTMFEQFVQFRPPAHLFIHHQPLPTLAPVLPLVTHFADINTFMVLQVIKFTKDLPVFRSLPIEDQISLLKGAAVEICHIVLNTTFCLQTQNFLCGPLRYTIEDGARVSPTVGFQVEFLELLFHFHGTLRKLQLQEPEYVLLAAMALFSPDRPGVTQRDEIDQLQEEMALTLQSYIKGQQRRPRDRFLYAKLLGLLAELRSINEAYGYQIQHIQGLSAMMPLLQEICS
# Chain of Luciferin 4-monooxygenase (Photinus pyralis) (P08659 whole entry, looked up): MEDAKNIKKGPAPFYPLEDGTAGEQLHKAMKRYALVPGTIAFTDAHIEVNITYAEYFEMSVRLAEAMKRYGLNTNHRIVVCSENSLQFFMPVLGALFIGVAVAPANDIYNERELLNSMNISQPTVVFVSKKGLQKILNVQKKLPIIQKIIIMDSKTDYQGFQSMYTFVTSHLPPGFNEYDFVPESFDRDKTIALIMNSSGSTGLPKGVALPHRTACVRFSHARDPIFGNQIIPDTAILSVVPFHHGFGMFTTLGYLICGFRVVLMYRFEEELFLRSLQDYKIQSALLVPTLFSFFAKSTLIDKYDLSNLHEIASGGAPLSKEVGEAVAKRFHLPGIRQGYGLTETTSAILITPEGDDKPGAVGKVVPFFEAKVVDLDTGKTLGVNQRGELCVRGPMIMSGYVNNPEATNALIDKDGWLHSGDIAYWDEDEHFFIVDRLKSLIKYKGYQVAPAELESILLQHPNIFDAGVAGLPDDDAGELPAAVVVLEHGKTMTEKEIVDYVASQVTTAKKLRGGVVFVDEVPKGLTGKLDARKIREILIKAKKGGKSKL
compound,measurement,setting,value
CCN1C[C@]2(C)CC[C@H](O)[C@]34C1C(C[C@H]23)[C@@]12CC[C@H](CC14)[C@](O)(COC(=O)c1ccc(OC)c(OC)c1)[C@H]2O (some centres undefined),Potency,[1],inactive
same,Potency,[2],inactive
same,Potency,[3],inactive
same,Potency,[4],inactive
same,Potency,[5],inactive
same,Potency,[6],inactive
same,Potency,[7],inactive
same,Potency,[8],inactive
same,Potency,[9],inactive
same,outcome,[10],inactive
same,Potency,[11],inactive
same,Potency,[12],inactive
same,outcome,[13],inactive
same,outcome,[14],inactive
same,Potency,[15],inactive
same,Potency,[16],inactive
same,Potency,[17],inactive
same,Potency,[18],inactive
same,Potency,[19],inactive
same,outcome,[20],inactive
same,Potency,[21],inactive
same,Potency,[22],inactive
same,Potency,[23],inactive
same,outcome,[24],inactive
same,outcome,[25],inactive
same,Potency,[26],inactive
same,Potency,[27],inactive
same,Potency,[28],inactive
same,Potency,[29],inactive
same,Potency,[30],inactive
same,Potency,[31],10.8 µM (active)
same,Potency,[32],inactive
same,Potency,[33],inactive
same,outcome,[34],inactive
